Unmarked numbers belong to inactive results. How the calls were made is not given here.
system: HIV-1 nucleocapsid protein NCp7 (binding to TG oligonucleotide); test: HIV Nucleocapsid (AID 346); conditions: HIV-1 NC / fluorescein-TGTGTGTG probe, fluorescence polarization;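 further: potency is for inhibitors that block NC binding and lower polarization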
Method in brief: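 HIV-1 NC (100 nM) binding to fluorescein-labelled ssDNA TG4xF (10 nM) in Hepes pH 7.5, 250mM NaCl, 1uM ZnCl2, TCEP and 2-mercaptoethanol; compounds pin-transferred, 1 hr room temperature, fluorescence polarization read on CCD imager.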
Potency means the concentration at half of the fitted maximal effect.

Row | Structure (SMILES) | Potency
1 | O=c1c(-c2ccc(F)cc2)nc2cnc(N3CCOCC3)nc2n1C[C@H]1CCCO1 | > 20 µM
2 | FC(F)(F)c1ccccc1-c1nccc(-n2ccnc2)n1 | > 20 µM
3 | O=C(c1csnn1)N1CCC2(CC1)CN(c1ncccn1)C2 | > 20 µM
4 | O=C(c1csnn1)N1CCC2(CCCN(c3cccc(-c4ccccc4)c3)C2)CC1 | > 20 µM
5 | COCCn1c(=O)c(-c2cccs2)nc2cnc(OCc3ccccc3)nc21 | > 20 µM
6 | O=C(c1cccc(F)c1)N1CCC[C@@]2(CCN(Cc3ccccc3)C2)C1 | > 20 µM
7 | O=c1c(-c2cc(F)cc(F)c2)nc2cnc(Oc3ccccc3)nc2n1C[C@H]1CCCO1 | > 20 µM
8 | COCC(=O)N1CCC2(CCCN(C(=O)Nc3ccc(OC)cc3)C2)CC1 | > 20 µM
9 | COCC(=O)N1CCC[C@@]2(CCN(Cc3cc(C(F)(F)F)cc(C(F)(F)F)c3)C2)C1 | > 20 µM
10 | COc1cccc(Cn2c(=O)c(-c3cccs3)nc3cnc(Nc4ccccc4)nc32)c1 | > 20 µM
11 | O=C(c1cnccn1)N1CCC[C@@]2(CCN(c3cccc(-c4ccccc4)c3)C2)C1 | > 20 µM
12 | Cc1nc2cnc(N(C)C)nc2n(Cc2cccs2)c1=O | > 20 µM
13 | CN(C)c1ncc2nc(-c3cccs3)c(=O)n(Cc3cccs3)c2n1 | > 4 µM
14 | COCCn1c(=O)c(-c2cccs2)nc2cnc(N3CCNCC3)nc21 | 13 µM
15 | COc1ccc(NC(=O)N2CC3(CCN(C(=O)c4csnn4)CC3)C2)cc1 | > 20 µM
16 | Cc1noc(C)c1C(=O)N1CCC2(CCCN(C(=O)Nc3ccccc3)C2)CC1 | > 20 µM
17 | CN(C)c1ccc(-c2nccc(NCc3ccccc3)n2)cc1 | > 20 µM
18 | COCCn1c(=O)c(-c2cccs2)nc2cnc(Oc3ccccc3)nc21 | > 20 µM
19 | CC(C)NC(=O)N1CCC2(CC1)CCN(C(=O)c1ccncc1)CC2 | > 20 µM
20 | CC(C)CN1CC[C@@]2(CCCN(C(=O)c3cccc(F)c3)C2)C1 | > 20 µM

Row | Structure (SMILES) | Potency
21 | O=c1c(CCc2ccccc2)nc2cnc(N3CCNCC3)nc2n1Cc1cccs1 | > 20 µM
22 | COc1cccc(Cn2c(=O)c(C)nc3cnc(N4CCOCC4)nc32)c1 | > 20 µM
23 | COCCn1c(=O)c(-c2ccc(F)cc2)nc2cnc(N3CCOCC3)nc21 | > 20 µM
24 | O=C(c1cccc(F)c1)N1CCC[C@@]2(CCN(c3ncccn3)C2)C1 | > 20 µM
25 | COc1cccc(-c2cncnc2NCc2cnc(C)cn2)c1 | > 20 µM
26 | COCCn1c(=O)c(-c2cc(F)cc(F)c2)nc2cnc(N(C)C)nc21 | > 20 µM
27 | COc1ccc(Oc2ncc3nc(C)c(=O)n(C4CC4)c3n2)cc1 | > 20 µM
28 | Cn1cccc1C(=O)N1CCC2(CC1)CCN(c1cccc(-c3ccccc3)c1)CC2 | > 20 µM
29 | COc1ccc(-c2nc3cnc(OC)nc3n(Cc3cccc(OC)c3)c2=O)cc1 | > 20 µM
30 | Cc1nc2cnc(Nc3ccccc3)nc2n(CCC#N)c1=O | > 20 µM
31 | COc1cccc(-c2nc(NCCNC(C)=O)c3ccccc3n2)c1 | > 20 µM
32 | CN(C)c1ncc2nc(-c3cc(F)cc(F)c3)c(=O)n(C3CC3)c2n1 | > 20 µM
33 | CN(Cc1ccco1)c1nc(-c2ccc3c(c2)OCO3)nc2ccccc12 | > 20 µM
34 | COc1ccccc1CNc1nc(-c2cccnc2)nc2ccccc12 | > 20 µM
35 | COc1ccc(NC(=O)N2CC3(CCN(S(C)(=O)=O)CC3)C2)cc1 | > 20 µM
36 | N#CCCn1c(=O)c(-c2cccc(C#N)c2)nc2cnc(N3CCOCC3)nc21 | > 20 µM
37 | COCCn1c(=O)cnc2cnc(OCc3ccccc3)nc21 | > 20 µM
38 | FC(F)(F)c1ccccc1-c1ccc2ncnc(NC3CCNCC3)c2c1 | > 20 µM
39 | O=C(c1cnccn1)N1CCC2(CCCN(Cc3ccncc3)C2)CC1 | > 20 µM
